# From PubChem BioAssay AID2013 (Sanford-Burnham Center for Chemical Genomics, 2009)
# “And” between values parts separate entries of the source, which are not always exact repeats. Equal values may be shown once. About 370 (0.13%) of roughly 290,000 compounds were called active. This is one part of a sample in which actives are shown more often than they occur.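 How the source made its calls: active means spots per cell inhibited over 60%, with over 100 cells counted and total cytoplasm intensity under 500,000; inconclusive means wells with under 100 cells, flagged as likely toxic; inactive means the rest.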 Measured potencies and affinities stand elsewhere. A structure can be active in one record and inactive in another.
# Molecular target: G-protein coupled receptor 55 (Homo sapiens) (UniProt Q9Y2T6)
# Experiment: inhibition of LPI-stimulated GPR55 beta-arrestin translocation – imaging, U2OS, beta-arrestin-GFP, LPI agonist, primary screen (AID 2013);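 further: U2OS cells stably carrying GPR55 and arrestin-GFP stimulated by 5 µM LPI near EC80; imaged beta-arrestin-GFP aggregate spots per cell after agonist stimulation; plate controls were LPI-stimulated DMSO wells for no effect and DMSO wells without LPI for full effect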
# Conditions: LPI antagonism, at 10 µM, stronger effect = higher value
# G-protein coupled receptor 55 (Homo sapiens), sequence (Q9Y2T6 whole entry, looked up): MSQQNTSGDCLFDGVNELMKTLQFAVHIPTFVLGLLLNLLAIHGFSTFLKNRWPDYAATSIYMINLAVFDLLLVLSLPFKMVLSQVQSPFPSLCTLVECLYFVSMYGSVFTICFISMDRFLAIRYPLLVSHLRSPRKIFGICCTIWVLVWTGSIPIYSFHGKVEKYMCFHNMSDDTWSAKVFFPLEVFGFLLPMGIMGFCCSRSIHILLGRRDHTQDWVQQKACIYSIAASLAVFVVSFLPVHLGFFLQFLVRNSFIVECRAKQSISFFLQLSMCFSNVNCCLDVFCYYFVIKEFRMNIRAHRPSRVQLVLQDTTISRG
row,Structure (SMILES),inhibition
1,Cc1ccc2nc3c(cc(C(=O)NCc4ccco4)c(=N)n3Cc3ccco3)c(=O)n2c1,23.2% (inactive)
2,O=C(O)CN1C(=O)/C(=C/c2ccc(SCc3ccccc3)o2)SC1=S,4.7% (inactive)
3,CCOC(=O)C(C)(C)N(Cc1ccc(Cl)cc1)S(=O)(=O)c1ccc(Cl)c([N+](=O)[O-])c1,44.2% (inactive)
4,O=C1c2ccccc2C(=O)N1Cc1cc(-c2ccccc2)no1,-7.7% (inactive)
5,Cc1c(O)nc2sc3ccccc3n2c1=O,-0.7% (inactive)
6,Cc1ccc(CNC(=O)C(NS(=O)(=O)c2ccc3nc(C)sc3c2)C(C)C)cc1 (stereo unspecified),3.8% (inactive)
7,CCOC(=O)C1=C(c2ccccc2)NC(=O)NC1c1ccc(OC)cc1OC (stereo unspecified),11.3% (inactive)
8,CCCCCCCc1c(C)nc(N2CCOCC2)[nH]c1=O,3.4% (inactive)
9,O=C(CO/N=C1\CCCc2nonc21)Nc1ccccc1Cl,0.5% (inactive)
10,Oc1oc(-c2ccc(Br)cc2)nc1C=Nc1ccc(Br)cn1,-0.2% (inactive)
11,O=C(Nc1ccccc1)c1nnsc1S(=O)(=O)c1ccc(Cl)cc1,4.3% (inactive)
12,CNc1oc(C)nc1S(=O)(=O)c1ccccc1,-6.5% (inactive)
13,CCCc1nnc2n1N=C(c1ccc(-c3cc(Cl)ccc3Cl)o1)CS2,-0.8% (inactive)
14,CC(C)CC(=O)NNC(=O)c1ccc(Cl)cc1,4.3% (inactive)
15,COc1ccc(C(CCNCc2ccc(F)cc2)c2ccc(F)cc2)cc1 (stereo unspecified),45.1% (inactive)
16,Cc1cc(/C=C2\SC(N)=NC2=O)c(C)n1-c1ccccc1,-9.3% (inactive)
17,CCOC(=O)c1c(N)sc(N)c1C(=O)OCC,6.2% (inactive)
18,COCCNC(=O)c1cccc2c1-c1ccccc1C2=O,4% (inactive)
19,O=C(c1ccco1)N(CC1CCCO1)c1nc(-c2ccccc2)cs1 (stereo unspecified),-1.7% (inactive)
20,O=C(O)Cc1cc(I)c(Oc2ccc(O)c(I)c2)c(I)c1,6.9% (inactive)
21,CCN(Cc1ccccc1)C(=O)CCCOc1ccccc1,-2% (inactive)
22,CN(C)CCN(Cc1ccccc1)c1nccc(N(C)C)c1C#N,7.4% (inactive)
23,COc1ccc(-c2n[nH]c(C)c2-c2ccc(Cl)cc2)c(O)c1,12.3% (inactive)
24,COc1ccc(CNc2nc3c(c(C(F)(F)F)n2)CCCCC3)cc1,13.2% (inactive)

row,Structure (SMILES),inhibition
1,CCc1nc(C)cn1S(=O)(=O)c1ccc([N+](=O)[O-])cc1,0.5% (inactive)
2,COC(=O)C1=C(C)OC(N)=C(C#N)C1c1ccccc1F (stereo unspecified),9% (inactive)
3,CC(C)(C)SCCNC(=O)/C=C/c1ccccc1,2.8% (inactive)
4,Cc1ccc(SCC(=O)N(C)C2CCS(=O)(=O)C2)cc1 (stereo unspecified),-5.3% (inactive)
5,CCN1CC2=C(OC(N)=C(C#N)C2c2ccccc2)/C(=C\c2ccccc2)C1 (stereo unspecified),3.6% (inactive)
6,COc1ccc(N2CCN(CC(=O)NCc3ccc(Cl)cc3)CC2)cc1,-5.1% (inactive)
7,CC1=Nc2cc(C(=O)NCCCOC(C)C)ccc2Sc2ccc(C)cc21,19.1% (inactive)
8,CCOC(=O)C1=C(C)NC(C)=C(C(=O)OCC)C1c1ccc(C)o1,10.1% (inactive)
9,COc1ccc2c(c1)NC(c1ccc(N(C)C)cc1)c1cccn1-2 (stereo unspecified),67% (active)
10,CC(=O)Nc1ccccc1Oc1ccccc1,-4.1% (inactive)
11,Cc1ccc(Nc2cc(C)nc(NCc3ccccc3)n2)cc1,26.1% (inactive)
12,N#Cc1c(N)nc2c(c1-c1ccccc1)CCCC2,14.6% (inactive)
13,O=C(O)COc1ccccc1/C=C1\SC(=Nc2ccc(F)cc2)N(c2ccc(F)cc2)C1=O,12.7% (inactive)
14,CC(=O)Nc1cccc(C(=O)OCC(=O)c2ccccc2Cl)c1,-0.6% (inactive)
15,COc1ccc(Cn2ccnc2SCC(=O)Nc2nnc(C)s2)cc1,-0.9% (inactive)
16,CCCCCCCCOC(=O)c1c(CSC(=N)N)n(C)c2cc(Br)c(OC(C)=O)cc12,23.7% (inactive)
17,O=C(Nc1ccccc1Cl)c1cc[n+]([O-])cc1,10.9% (inactive)
18,O=C(Nc1cccc(F)c1)NC1CCN(Cc2ccccc2)CC1,6% (inactive)
19,c1ccc(-c2ccccc2-c2nc(-c3ccncc3)no2)cc1,41.2% (inactive)
20,COc1ccccc1CN(CC(=O)NCc1ccc(F)cc1)C(=O)c1csnn1,4% (inactive)
21,O=C(CSc1nc2ccccc2[nH]1)N=Nc1c(O)[nH]c2ccccc12,-8.4% (inactive)
22,Clc1ccccc1OCCCn1ccnc1,-2.4% (inactive)
23,CCOC(=O)c1c(NC(=O)C2=C(C)NC(=S)NC2c2ccc(F)cc2)sc(C)c1C (stereo unspecified),64.1% (active)
24,Cc1ccc(Cn2c(=N)n(CC(=O)c3ccc([N+](=O)[O-])cc3)c3ccccc32)cc1,44.2% (inactive)

row,Structure (SMILES),inhibition
1,N#C/C(=C\C=C\c1ccccc1[N+](=O)[O-])C(=O)NCc1ccccc1,11.1% (inactive)
2,O=C1/C(=C/c2cccnc2)SC(=S)N1C1CCS(=O)(=O)C1 (stereo unspecified),3.6% (inactive)
3,Cn1ccnc1SCC(=O)N1CCc2ccccc21,-2.6% (inactive)
4,CCc1oc(C(=O)O)cc1COC,3.5% (inactive)
5,Cc1cccc(C)c1NC(=O)Cn1c(=O)c2cccn2c2ccccc21,3.5% (inactive)
6,Cc1c(-n2c(SC(C)C(=O)NC(N)=O)nc3ccccc3c2=O)c(=O)n(-c2ccccc2)n1C (stereo unspecified),-4.9% (inactive)
7,COCCNc1c2c(nc3c(-c4ccccc4)c(C)nn13)CCC2,-0.5% (inactive)
8,CCN(Cc1ccccc1)S(=O)(=O)c1ccc(F)cc1,15.1% (inactive)
9,CNC(=S)NC1(C)CCS(=O)(=O)C1 (stereo unspecified),-1.4% (inactive)
10,COC(=O)c1[nH]c2ccccc2c1NC(=O)c1ccccc1[N+](=O)[O-],12.4% (inactive)
11,Cc1ccc(OCc2ccc(C#N)cc2)c(C(=O)c2cc(C#N)c(=O)n(C3CC3)c2)c1,-4.5% (inactive)
12,C#CCNC(=O)C1=C[C@@H](c2csc3ccccc23)[C@H](CCCO)[C@@H](OCC)O1,14.1% (inactive)
13,N[C@@H](Cc1cc(I)c(Oc2ccc(O)c(I)c2)c(I)c1)C(=O)O,6.9% (inactive) and 99.2% (active)
14,CCCCn1c(=O)[nH]c(=O)c2c1nc(CN1C(=O)c3ccccc3S1(=O)=O)n2CCC,8.3% (inactive)
15,COc1ccc(C2CC(=O)c3cnn(-c4nc(C)cc(C)n4)c3C2)cc1OC (stereo unspecified),6.6% (inactive)
16,Cc1cc(C)nc(Nc2n[nH]c(-c3ccccc3Cl)n2)n1,0.2% (inactive)
17,Cc1ccc(C(C)C)cc1S(=O)(=O)NCc1ccccn1,8.4% (inactive)
18,COc1cccc(C2CC(c3cccc(NS(C)(=O)=O)c3)=NN2C(=O)c2ccccc2)c1OC (stereo unspecified),10.9% (inactive)
19,Cc1ccc(SCc2cn3cccnc3n2)cc1,-13.1% (inactive)
20,O=S(=O)(CCC1CCCCN1)c1ccccc1 (stereo unspecified),0.5% (inactive)
21,CCOc1ccc(Cl)cc1S(=O)(=O)N1CCC(C(=O)NCC2CCCO2)CC1 (stereo unspecified),-1.1% (inactive)
22,Cc1cccc(C(=O)Oc2ccc(/C=N/NC(=O)c3ccc(O)cc3)cc2)c1,0.3% (inactive)
23,O=C(O)c1cc(NC(=O)c2ccc(Cl)c([N+](=O)[O-])c2)cc(C(=O)O)c1,6.4% (inactive)
24,N#CC(C#N)=C1C=C2C=C(N3CCCCC3)CCC2CC1 (stereo unspecified),3.1% (inactive)

row,Structure (SMILES),inhibition
1,Cn1nc(-c2ccccn2)nc2c(=O)n(C)c(=O)nc1-2,45.9% (inactive)
2,O=C(NCCNC(=O)c1cc(Cl)ccc1Cl)c1ccccn1,3.4% (inactive)
3,CCN(c1cccc(C)c1)S(=O)(=O)c1ccc2c(c1)oc(=O)n2C,1.9% (inactive)
4,Cc1ccc(N/N=C(\C#N)C(=N)N2CCOCC2)cc1,86.4% (active)
5,COc1cccc(/C=N/NC(=O)c2cc(C34CC5CC(CC(C5)C3)C4)[nH]n2)c1,14.9% (inactive)
6,COc1ccc(S(=O)(=O)CC(=O)c2cc3cccc(C)c3oc2=O)cc1,-0.3% (inactive)
7,CCN1C(=O)N/C(=C/c2ccc(C)o2)C1=O,-0.6% (inactive)
8,COC(=O)C1=C(C)N(Cc2cccnc2)C(=O)C1,-5.2% (inactive)
9,S=C(Sc1ccc(Cl)cc1)Sc1ccc(Cl)cc1,91.8% (active)
10,COc1ccc(N(C(=O)c2ccncc2)S(=O)(=O)c2ccc(F)cc2)cc1,-6% (inactive)
11,CCC(C)c1ccc(S(=O)(=O)N2CCN(S(=O)(=O)c3ccc(NC(C)=O)cc3)CC2)cc1 (stereo unspecified),6.4% (inactive)
12,O=Cc1cn(CC(=O)N2CCOCC2)c2ccccc12,6.5% (inactive)
13,CC(C)(C)n1nnnc1C(c1cccs1)N(Cc1cccnc1)CC1CCCO1 (stereo unspecified),4.3% (inactive)
14,COc1ccc(N2CCN(S(=O)(=O)c3ccc(Cl)s3)CC2)cc1,-2% (inactive)
15,CCOc1ccccc1NC(=O)NCCc1c[nH]c2ccccc12,5.7% (inactive)
16,Cc1ccc(/C=C2/NC(=O)N(Cc3ccccc3F)C2=O)o1,-7.6% (inactive)
17,O=C(N/N=C\c1ccncc1)c1ccc(Br)s1,-6.3% (inactive)
18,COC(=O)[C@H](Cc1ccccc1)NC(=O)N1CCCCC1C (stereo partly specified),11.9% (inactive)
19,CCc1nc(C)cn1S(=O)(=O)c1ccc(Cl)c(Cl)c1Cl,18.7% (inactive)
20,COCCCn1c(=S)[nH]c2sc3c(c2c1=O)CCCS3,-0.4% (inactive)
21,CN(c1ccccc1)c1ccc(/C=c2\s/c(=C(/C#N)C(=O)C(C)(C)C)n(Cc3ccco3)c2=O)cc1,74% (active)
22,O=C(NC12CC3CC(CC(C3)C1)C2)c1ccc(Br)o1,13% (inactive)
23,O=C(NC(=S)Nc1ccccc1N1CCOCC1)c1ccc([N+](=O)[O-])cc1,5% (inactive)
24,CC(C)(C)OC(=O)[C@H](Cc1ccccc1)NC(=O)c1nc[nH]c1C(=O)N1CCN(C(=O)OC(C)(C)C)CC1,4.7% (inactive)
